A selection: hits, their analogues and other compounds. The true share with any hit is near 2.8%.
Fam108B inh: Fam108B inhibition, counter-screen for RBBP9 inhibitors | hit rate 0.33% among 300,000 | inhibition, % at 9.51 µM | recombinant Fam108B, FP-Rh probe fluorescence polarization;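 active = inhibition above the screen mean inhibition plus 3 SD, computed separately per campaign, cut at about 18% in these data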;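 also: inhibitors lower polarization as less probe binds the enzyme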
PME-1 primary: PME-1 (human) inhibition | Q9Y570 | recombinant PME-1, FP-Rh probe fluorescence polarization | hit rate 0.53% among 320,000 | inhibition, % at 5.9 µM;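 active = inhibition above the campaign mean of all compounds plus 3 SD, cut at about 26% in these data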;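 also: competitive labeling of PME-1 active site by serine hydrolase directed probe; 0% = PME-1 with DMSO and 100% = wells lacking PME-1 enzyme; inhibitors block probe labeling so polarization falls and inhibition rises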
Target sequence (Q9Y570 whole entry, looked up): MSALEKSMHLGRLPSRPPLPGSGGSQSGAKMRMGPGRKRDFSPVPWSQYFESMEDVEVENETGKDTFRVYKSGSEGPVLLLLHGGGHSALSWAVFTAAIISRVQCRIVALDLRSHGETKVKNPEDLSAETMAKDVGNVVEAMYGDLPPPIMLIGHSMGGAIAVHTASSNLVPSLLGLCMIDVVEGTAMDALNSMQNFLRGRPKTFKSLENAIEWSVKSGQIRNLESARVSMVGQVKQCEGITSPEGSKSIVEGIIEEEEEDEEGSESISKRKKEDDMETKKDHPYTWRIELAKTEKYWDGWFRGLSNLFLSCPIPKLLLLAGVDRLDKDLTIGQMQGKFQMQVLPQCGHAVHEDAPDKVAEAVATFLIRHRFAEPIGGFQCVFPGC
PAFAH1B2 inh: PAFAH1B2 (human) inhibition | P68402 | recombinant PAFAH1B2, FP-rhodamine activity probe, fluorescence polarization | inhibition, % at 3.39 µM | hit rate 1.2% among 340,000 | AID 492953;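 active = inhibition above the mean of all tested compounds plus 3 SD, cut at about 24% in these data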;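 also: 0% = enzyme with DMSO and 100% = wells lacking PAFAH1B2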
PAFAH2 inh: inhibitors of human PAFAH2; AID 492956; inhibition, % at 3.39 µM; hit rate 0.99% among 340,000; Q99487; recombinant PAFAH2, FP-rhodamine activity probe, fluorescence polarization;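 active = inhibition above the mean over all tested compounds plus 3 SD, cut at about 30% in these data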;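 also: inhibitors block probe labeling of enzyme so polarization drops; 0% = enzyme with DMSO and 100% = wells lacking PAFAH2 protein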
pPAFAH FP inh: inhibitors of human plasma PAF acetylhydrolase (pPAFAH). Q13093. recombinant pPAFAH, FP-rhodamine probe fluorescence polarization. inhibition, % at 3.39 µM. hit rate 1.5% among 330,000;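 active = inhibition above the mean inhibition across the screen plus 3 SD, cut at about 25% in these data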;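 also: inhibitors block binding of the rhodamine activity-based probe so polarization drops; 0% = enzyme with DMSO and 100% = wells lacking pPAFAH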
PAFAH1B3 inh: blocks human PAF acetylhydrolase 1B catalytic subunit 3 | recombinant PAFAH1B3, FP-rhodamine probe, fluorescence polarization | inhibition, % at 3.39 µM | hit rate 0.28% among 340,000 | Q15102;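 active = inhibition above the screen-wide average of all tested compounds plus 3 SD, cut at about 25% in these data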;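 also: 0% = enzyme with DMSO only and 100% = wells lacking PAFAH1B3 protein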
Target sequence (Q15102 whole entry, looked up): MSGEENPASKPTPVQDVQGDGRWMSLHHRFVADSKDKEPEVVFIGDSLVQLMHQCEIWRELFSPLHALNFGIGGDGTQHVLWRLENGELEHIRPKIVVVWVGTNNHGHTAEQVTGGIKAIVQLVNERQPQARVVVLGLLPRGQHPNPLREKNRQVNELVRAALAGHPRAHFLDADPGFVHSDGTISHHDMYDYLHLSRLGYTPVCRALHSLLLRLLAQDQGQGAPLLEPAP
Active calls of the source: *.

For COc1ccc(NC(=O)COc2coc(CN3c4ccccc4CC3C)cc2=O)cc1 (stereo not drawn) the results were Fam108B inh 0, PME-1 primary -7, PAFAH1B2 inh 1, PAFAH2 inh -1, pPAFAH FP inh 3 and PAFAH1B3 inh 6.
O=C(COC(=O)c1ccc(O)cc1O)NC1CCS(=O)(=O)C1 (stereo not drawn) was read as Fam108B inh 5, PME-1 primary -1, PAFAH1B2 inh 0, PAFAH2 inh 9, pPAFAH FP inh 1 and PAFAH1B3 inh 0.
COc1ccc(C(=O)/C=C/c2cccs2)c(OC(=O)N2CCOCC2)c1 was read as Fam108B inh 1, PME-1 primary 4, PAFAH1B2 inh -1, PAFAH2 inh 3, pPAFAH FP inh 4 and PAFAH1B3 inh 7.
For Brc1ccc(-c2noc3c2-c2nc(C4CCCCC4)sc2CC3)cc1 the results were Fam108B inh 3, PME-1 primary 1, PAFAH1B2 inh -1, PAFAH2 inh -5, pPAFAH FP inh -7 and PAFAH1B3 inh 9.
Screening COc1ccc(-c2nc(CN3CCC(C(=O)NCC4CCCO4)CC3)c(C)o2)cc1OC (stereo not drawn) returned Fam108B inh 2, PME-1 primary -9, PAFAH1B2 inh 2, PAFAH2 inh -3, pPAFAH FP inh 8 and PAFAH1B3 inh 0.
For O=C(Nc1nc(-c2ccccn2)cs1)C1CC1 the results were Fam108B inh -1, PME-1 primary -6, PAFAH1B2 inh 2, PAFAH2 inh 3, pPAFAH FP inh -2 and PAFAH1B3 inh 5.
O=C(Nc1ncccc1O)c1cccc(S(=O)(=O)N2CCc3ccccc32)c1 was read as Fam108B inh 4, PME-1 primary -2, PAFAH1B2 inh 48*, PAFAH2 inh 34*, pPAFAH FP inh 5 and PAFAH1B3 inh -5.
Screening O=c1c2cc(-c3ccccc3)sc2ncn1/N=C/c1ccco1 returned Fam108B inh -1, PME-1 primary 0, PAFAH1B2 inh 4, PAFAH2 inh 8, pPAFAH FP inh 26* and PAFAH1B3 inh -2.
For CCOC(=O)c1cc(-c2ccc(OC)cc2)n(CCC(=O)NC2CCN(Cc3ccccc3)CC2)c1C the results were Fam108B inh -2, PME-1 primary -1, PAFAH1B2 inh -1, PAFAH2 inh -7, pPAFAH FP inh 16 and PAFAH1B3 inh 4.
For Cc1cc(C)n2nc(C(=O)N3CCCC(N4CCN(c5ccccc5C)CC4)C3)cc2n1 (stereo not drawn) the results were PAFAH1B2 inh 2, PAFAH2 inh 9 and PAFAH1B3 inh 11.
COc1cc2c(cc1NC(=S)Nc1cccc3ccccc13)oc1ccccc12 was read as Fam108B inh 14, PME-1 primary 22, PAFAH1B2 inh -2, PAFAH2 inh -24, pPAFAH FP inh 6 and PAFAH1B3 inh 3.
O=C(O)CCCC(=O)Nc1ccc(Br)cc1C(=O)O was read as Fam108B inh -4, PME-1 primary -3, PAFAH1B2 inh 27*, PAFAH2 inh -5, pPAFAH FP inh -3 and PAFAH1B3 inh 8.
`COc1ccc(C(=O)CSc2ccc(-c3ccco3)nn2)cc1` gave Fam108B inh 0, PME-1 primary -3, PAFAH1B2 inh 5, PAFAH2 inh 4, pPAFAH FP inh 4 and PAFAH1B3 inh 9.
`N/C(=N\OC(=O)CCC1CCCCC1)c1ccc([N+](=O)[O-])cc1` gave Fam108B inh 1, PME-1 primary -3, PAFAH1B2 inh 25*, PAFAH2 inh 20, pPAFAH FP inh 9 and PAFAH1B3 inh 2.
For Cc1ccc(NCC(=O)N/N=C/c2ccncc2)cc1 the results were Fam108B inh 1, PME-1 primary -4, PAFAH1B2 inh 3, PAFAH2 inh 2, pPAFAH FP inh 4 and PAFAH1B3 inh -3.
CCOc1ccccc1OCCCC(=O)N1CCN(S(=O)(=O)c2ccc(C)cc2C)CC1 was read as PME-1 primary 5, PAFAH1B2 inh 3, PAFAH2 inh -2, pPAFAH FP inh 5 and PAFAH1B3 inh 3.
Screening CCOc1cc(/C=N/N=C2/NC(=O)C(CC(=O)O)S2)ccc1OCc1ccc(Cl)cc1Cl (stereo not drawn) returned Fam108B inh -4, PME-1 primary 5, PAFAH1B2 inh 9, PAFAH2 inh 17, pPAFAH FP inh 26* and PAFAH1B3 inh 7.
For O=C(COC(=O)c1ccc[nH]c1=O)NC1CCCC1 the results were Fam108B inh -1, PME-1 primary -2, PAFAH1B2 inh 1, PAFAH2 inh -2, pPAFAH FP inh 2 and PAFAH1B3 inh 0.
For N#Cc1c(N)[nH]c2ccc(Sc3ccccc3)cc12 the results were PAFAH1B2 inh 35*, PAFAH2 inh 7 and PAFAH1B3 inh 14.
Screening O=CNC1c2ccccc2CCc2ccccc21 returned PAFAH1B2 inh 1, PAFAH2 inh 2 and PAFAH1B3 inh 6.
Screening O=C(Oc1ccc(N(C(=O)c2ccncc2)S(=O)(=O)c2ccc(Cl)cc2)cc1)c1ccncc1 returned Fam108B inh -3, PME-1 primary -3, PAFAH1B2 inh 29*, PAFAH2 inh -4, pPAFAH FP inh 7 and PAFAH1B3 inh 8.
`N#CC(C(=O)C12CC3CC(CC(C3)C1)C2)c1nc2ccccc2[nH]1` (stereo not drawn) gave Fam108B inh 6, PME-1 primary 10, PAFAH1B2 inh 13, PAFAH2 inh 31*, pPAFAH FP inh 19 and PAFAH1B3 inh -3.
`COC(=O)c1sccc1NC(=O)CC1C(=O)NCCN1C(=O)c1ccc(C)c(C)c1` (stereo not drawn) gave Fam108B inh 2, PME-1 primary -8, PAFAH1B2 inh 3, PAFAH2 inh 3, pPAFAH FP inh 1 and PAFAH1B3 inh 2.
Cc1oc2c(cc(NS(=O)(=O)c3ccc(C(C)C)cc3)c3ccccc32)c1C(=O)O was read as Fam108B inh 2, PME-1 primary 4, PAFAH1B2 inh 15, PAFAH2 inh 2, pPAFAH FP inh 32* and PAFAH1B3 inh 8.
For O=C(CN1C(=O)C2CCCCC2C1=O)OCC(=O)c1ccc(Cl)s1 (stereo not drawn) the results were Fam108B inh 3, PME-1 primary -1, PAFAH1B2 inh 3, PAFAH2 inh 40*, pPAFAH FP inh 26* and PAFAH1B3 inh 7.
`CCn1c(=O)c2cc(C(=O)NCCOC)sc2c2ccccc21` gave Fam108B inh 0, PME-1 primary -3, PAFAH1B2 inh -3, PAFAH2 inh 6, pPAFAH FP inh 3 and PAFAH1B3 inh 1.
Screening CN1CCN(C2=C(Cl)C(=O)c3ccccc3C2=O)CC1 returned PAFAH1B2 inh 39*, PAFAH2 inh 57* and PAFAH1B3 inh 66*.
N#CCSc1nc(Nc2ccc3c(c2)OCO3)c2ccccc2n1 was read as Fam108B inh 8, PME-1 primary 12, PAFAH1B2 inh 8, PAFAH2 inh 6, pPAFAH FP inh 26* and PAFAH1B3 inh 9.
`CCOc1ccc(NS(=O)(=O)c2ccc3c(c2)N(C(C)=O)CCO3)cc1` gave Fam108B inh -1, PME-1 primary 13, PAFAH1B2 inh 4, PAFAH2 inh 0, pPAFAH FP inh 32* and PAFAH1B3 inh 11.
For COc1cc(C(=O)NCc2nnc(SCC(=O)NCCc3ccccc3)o2)cc(OC)c1OC the results were Fam108B inh 1, PME-1 primary 3, PAFAH1B2 inh -4, PAFAH2 inh 0, pPAFAH FP inh 1 and PAFAH1B3 inh 1.
